In the library only some 4% were active in any assay of this set; here they are far more common.
Peg3 prom inh-1: Peg3 promoter-driven luciferase inhibitors, primary screen, cell-based, HeLa, luciferase luminescence; HeLa PEG-Prom luciferase reporter, overnight; inhibition, % at 20 µM; 1.7% of 360,000 active;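 active = inhibition of at least 50% at 20 µM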
KKLEB cytotox: cytotoxicity in KKLEB CF airway cells, primary screen, cytotoxicity control for CF NF-kB inhibitor project, cell-based, uHTS, fluorescence assay plates. KKLEB CF airway cells viability, ATPlite luminescence, overnight; active compounds read low; cells stimulated with P. aeruginosa culture filtrate. activity change (cytotoxicity), % at 5 µM. 0.36% of 360,000 active. AID 602141, 2011;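 active = corrected activity change at or below -50% at 5 µM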
TROY NFkB inh: inhibitors of TROY-driven NF-kB signaling, primary screen, Q293 LMP1-TROYcd cells, NF-kB luciferase, uHTS; Q293 LMP1-TROYcd NF-kB luciferase reporter, 4 h; inhibition, % at 10 µM; 0.98% of 360,000 active;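 active = compounds whose plate-normalised and pattern-corrected inhibition of the luciferase reporter signal at the single screening dose is 50% or more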
CF NFkB inh: inhibitors of PAF-induced NF-kB signaling, primary screen, cell-based, GFP fluorescence, uHTS; KKLEB NF-kB-GFP reporter, GFP fluorescence overnight; inhibition, % at 5 µM; 0.86% of 360,000 active;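 active = at least 50% inhibition at 5 µM, scaled per plate between neutral and stimulator controls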;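 also: PAF is a Pseudomonas aeruginosa culture filtrate used as stimulus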
HIF-2a inh: HIF-2a reporter inhibitors, primary screen, luminescence, 786-0 RCC cells; 0.72% of 360,000 active; inhibition, % at 18.8 µM; 786-0 RCC cells HIF-2a reporter, luciferase luminescence, overnight;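 active = inhibition of the luminescence signal of 40% or more relative to plate controls, in a single-dose primary screen at 18.75 µM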
TWEAK Fn14 block: inhibitors of TWEAK-Fn14 signaling, primary screen, luciferase reporter cells, uHTS; TWEAK-stimulated Fn14 reporter cells, luciferase luminescence, 8 h; inhibition, % at 10 µM; 2% of 360,000 active; in the data active = inhibition above about 50%
Peg3 prom inh-2: Peg3 promoter reporter inhibitors, retest, confirmation, cell-based, HeLa, luciferase reporter, single concentration; shares compounds with Peg3 prom inh-1; HeLa PEG-Prom luciferase reporter, luminescence, overnight; inhibition, % at 20 µM; 84% of 1,300 active;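 active = at 20 µM dose, 40% or more inhibition averaged across four replicates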
CF NFkB inh conf: inhibitors of PAF-induced NF-kB signaling, retest, confirmation, cell-based, GFP fluorescence, single concentration. 64% of 1,300 active. shares compounds with CF NFkB inh. KKLEB CF airway cells, overnight. AID 602472, 2012. inhibition, % at 5 µM; in the data active = inhibition above about 40%;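 also: stimulus PAF is a Pseudomonas aeruginosa filtrate and not platelet activating factor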
HIF-2a conf: HIF-2a reporter inhibitor retest, confirmation, luminescence, 786-0 RCC cells; shares compounds with HIF-2a inh; HIF-2a luciferase reporter luminescence, overnight; inhibition, % at 18.8 µM; 56% of 1,800 active; AID 651580, 2012;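 active = mean inhibition across four replicates of at least 40 percent at the single tested concentration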
HIF-1a counter: HIF-1a luciferase reporter signal reduction – MiaPaCa-2 cells, single concentration, counter-screen for HIF-2a inhibitor project, confirmation; 72% of 1,800 active; shares compounds with HIF-2a inh; MiaPaCa-2 HIF-1a luciferase reporter, desferoxamine, overnight; inhibition, % at 18.8 µM;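 active = mean inhibition of the reporter signal across four replicates at the single tested dose of 50% or more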
A number is an active result; . = inactive; / = not tested or not shown.

SMILES	Peg3 prom inh-1	KKLEB cytotox	TROY NFkB inh	CF NFkB inh	HIF-2a inh	TWEAK Fn14 block	CF NFkB inh conf	others
CCC1(C(=O)c2ccc(C)cc2)C2c3ccccc3OC(=O)C21C(=O)O (stereo unspecified)	.	.	.	.	.	.	/
COCCCNC(=O)c1c(N)n(Cc2ccco2)c2nc3ccccc3nc12	.	.	.	.	.	.	/
C[C@H]1CCC[C@@H](O)CCC/C=C/c2cc(O)cc(O)c2C(=O)O1	64.4	.	.	51.1	.	59.0	46.5
CCCCNC(=O)c1c(N)n(CCCOC)c2nc3ccccc3nc12	.	.	.	.	.	.	/
CC1(C)NC(=S)C(C)(C)N1N=O	.	.	.	.	.	.	/
CCOP(=O)(/C=C(\Cl)c1ccccc1)C(O)c1ccc(F)cc1 (stereo unspecified)	.	.	.	.	.	.	/
COc1cc(C2c3cc4c(c(O)c3CC3COC(=O)C32)OCO4)cc(OC)c1OC (stereo unspecified)	.	.	.	50.6	.	.	90.2
NC(=Nc1ccccc1)NN=Cc1c[nH]c2ccccc12	.	.	.	66.9	.	.	55.1
C[C@]12CC[C@H]3C(CCC4(O)CC(O)CC[C@]34C=O)C1=CC[C@H]2c1ccc(=O)oc1 (stereo partly specified)	105.2	.	.	.	.	.	/	Peg3 prom inh-2=96.9
CCOC(=O)c1cnc(SCc2ccc(Cl)c(Cl)c2)nc1N1CC1	.	.	.	66.6	.	.	.
COC(=O)C1C2c3ccccc3C(c3ccccc32)C1C(=O)OC (stereo unspecified)	.	.	.	.	.	.	/
C=Cc1cc(OC)c2c(c1)c(=O)oc1c2cc(OC)c2c(O)ccc(C3OC(C)C(O)C(C)(O)C3O)c21 (stereo unspecified)	105.6	.	.	79.2	52.4	90.7	/	Peg3 prom inh-2=98.4
CN(C)CC(C(=O)Cc1ccccc1)c1ccccc1 (stereo unspecified)	101.4	.	.	59.1	96.8	.	.	HIF-2a conf=.;HIF-1a counter=105.6
Cc1cccc(C)c1-n1nnnc1C(c1cccc2ccccc12)N1CCC(n2c(=O)[nH]c3ccccc32)CC1 (stereo unspecified)	.	.	.	.	.	.	/
COc1ccc(CC2C(=O)NC(C)C(=O)N(C)C3C(=O)N(C)C(Cc4ccc(O)c(c4)Oc4ccc(cc4)C3O)C(=O)NC(C)C(=O)NC(C)C(=O)N2C)cc1 (stereo unspecified)	96.0	.	86.8	82.1	87.0	101.8	/	Peg3 prom inh-2=98.4
Brc1ccc(-[n+]2c(-c3ccccc3)cc(-c3ccccc3)cc2-c2ccccc2)cc1	.	.	.	.	.	.	/
N#Cc1c(Br)n(C2OC(CO)C(O)C2O)c2ncnc(N)c12 (stereo unspecified)	61.1	.	.	73.0	.	.	84.0
CCNC(=O)[C@H]1O[C@@H](n2cnc3c(N)ncnc32)[C@H](O)[C@@H]1O	.	.	.	.	.	.	/
CCn1c(O)c(C=Nc2ccc(S(N)(=O)=O)cc2)c(=O)n(CC)c1=S	.	.	.	.	.	.	/
Oc1ccc(Br)cc1CN1CCN(c2ccccc2)CC1	.	.	.	62.4	.	.	.
Nc1ncnc2c1ncn2[C@@H]1O[C@H](COP(=O)(O)CP(=O)(O)O)[C@@H](O)[C@H]1O	.	.	.	.	.	.	/
NC(=O)c1c(Br)n(C2OC(CO)C(O)C2O)c2ncnc(N)c12 (stereo unspecified)	.	.	.	60.7	.	.	60.5
O=Cc1cn(Cc2cccc(F)c2)c2ccccc12	85.2	.	.	.	.	.	/	Peg3 prom inh-2=65.4
CSCCC(c1nnnn1Cc1ccccc1)N1CCC2(CC1)C(=O)NCN2c1ccccc1 (stereo unspecified)	.	.	.	.	.	.	/
O=C1C(Cc2cnc[nH]2)NC(=S)N1c1ccccc1 (stereo unspecified)	.	.	.	.	.	.	/
SMILES	Peg3 prom inh-1	KKLEB cytotox	TROY NFkB inh	CF NFkB inh	HIF-2a inh	TWEAK Fn14 block	CF NFkB inh conf	others
N=Cc1c(O)n(-c2ccccc2)c(=O)n(-c2ccccc2)c1=O	.	.	.	.	.	.	/
Cc1ccc(N2C(=O)CC(=O)NC2=O)c(C)c1	.	.	.	.	.	.	/
O=Cc1cn(Cc2ccc(Br)cc2)c2ccccc12	77.5	.	.	.	.	.	/	Peg3 prom inh-2=73.9
CNc1cc(Cl)c2nonc2c1[N+](=O)[O-]	107.2	.	88.9	84.0	95.2	.	.	HIF-2a conf=93.0;HIF-1a counter=105.7
O=c1[nH]c2ccccc2n1C1CCN(C(c2cc3ccccc3o2)c2nnnn2-c2ccc3c(c2)OCCO3)CC1 (stereo unspecified)	97.5	.	66.6	79.7	.	78.3	105.8
O=C(O)c1ccc(-[n+]2c(-c3ccccc3)cc(-c3ccccc3)cc2-c2ccccc2)cc1	.	.	.	.	.	.	/
COc1cccc(C2CC3C(=O)C=CC2N3Cc2ccccc2)c1 (stereo unspecified)	68.2	.	.	.	47.9	.	/	Peg3 prom inh-2=70.6;HIF-2a conf=57.3;HIF-1a counter=.
CCCCCC1(C(C)C)C(=O)NC(=S)NC1=O	.	.	.	.	.	.	/
CNCC(O)c1cc(OCc2ccccc2)c(OCc2ccccc2)cc1F (stereo unspecified)	98.0	.	.	.	.	.	/	Peg3 prom inh-2=89.4
COc1ccc(C(c2nnnn2-c2ccc(OC)cc2)N2CCC(n3c(=O)[nH]c4ccccc43)CC2)cc1 (stereo unspecified)	67.9	.	.	92.2	.	.	90.2

Compound activity deposited in PubChem BioAssay by Sanford-Burnham Center for Chemical Genomics.
